# Assay results published in PubChem BioAssay (NCI).
# Several values for one entry are separate records, joined by “and”; a condition that tells them apart may be missing. Equal entries are not always repeated. This is part of a sample that, as a whole, favours compounds with a hit. Of some 83,000 tested, about 20% had one in any assay.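 Treatment: one concentration, 48 hours, 96-well format. Scoring: percent growth, with anything below 10 considered active.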 Activity calls are given as the source filed them.
# Tested on: HL-60(TB) leukemia
# Assay: NCI-60 one-dose screen, 48 h (100 = growth as untreated, 0 = no growth, -100 = all killed)
# Conditions: 10 µM unless noted
row,SMILES,growth
1,COc1ccc(C(=O)N2NC(=O)/C(=C/c3ccc(F)cc3)N=C2c2ccccc2)cc1,3.84% (active)
2,CN(C)CCn1cc(-c2ccc3c(Nc4ccc(CC(=O)Nc5cccc(F)c5)cc4)ncnc3c2)cn1,-55.3% [30 µM] (active)
3,CC(=O)[C@@H]1CCC=C2CC[C@]3(C)[C@@H](CC[C@@H]4[C@@]5(C)CCCNC(C)(C)[C@@H]5CC[C@]43C)[C@H]21,-12.3% (active)
4,Cc1cc(O)c(C(C)C)cc1S(=O)(=O)O (tested in a mixture with another compound),84.2% (inactive) and -0.846% (active) and 104% (inactive)
5,CC1=C/C(O)CC(=O)Cc2nc(co2)C(=O)N2CCC=C2C(=O)OC(C(C)C)C(C)/C=C\C(=O)NC/C=C\1 (stereo unspecified),56.4% (inactive)
6,NC(=O)c1n[nH]n2c1nc(=O)c1c3c(sc12)CCCC3,99.9% (inactive)
